Most compounds without a hit are left out; they make up all but 3.6% or so of the library.
CF NFkB inh = cystic fibrosis NF-kB activation inhibition. KKLEB NF-kB-GFP reporter, PAF-induced, GFP fluorescence overnight. 360,000 tested, 0.86% active. inhibition, % at 5 µM;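 active means at least 50% inhibition at 5 µM, scaled per plate between neutral and stimulator controls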;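 further: PAF is a Pseudomonas aeruginosa culture filtrate used as stimulus; plate controls were PAF-stimulated DMSO wells for no effect and unstimulated DMSO wells for full effect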
HSP90 refold inh = HSP90 refolding inhibition in rabbit reticulocyte lysate. luciferase refolding luminescence, 3 h. inhibition, % at 5.6 µM. 290,000 tested, 0.91% active. AID 1789;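 active means inhibition above the screen-wide mean plus 3 SD, computed separately per campaign, cut at about 16% in these data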;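 further: 0% = DMSO wells and 100% = 60 µM geldanamycin wells; inhibitors lower the luminescence because luciferase stays unfolded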
Peg3 prom inh = inhibitors of Peg3 promoter; 360,000 tested, 1.7% active; inhibition, % at 20 µM; HeLa PEG-Prom luciferase reporter, luminescence, overnight;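 active means inhibition of at least 50% at 20 µM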
LGR2 inh = Drosophila LGR2 receptor signaling inhibition; AID 720647; 380,000 tested, 0.35% active; inhibition, % at 9.99 µM; HEK293 LGR2, CRE-luciferase, bursicon-stimulated, 4 h;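 active means drop in luminescence signal, shown as inhibition above about 50% in the replicate tests, limit read from the data, passing the limit was not always enough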;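 further: agonist challenge used bursicon conditioned medium at about half maximal strength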
Mdm2 MdmX PPI = inhibitors of human Mdm2/MdmX interaction; AID 485346; 330,000 tested, 3% active; SaOS-2 split-luciferase Mdm2/MdmX complementation, luminescence; inhibition, % at 8 µM; O15151+Q00987;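 active means inhibition of at least 50% at 8 µM in the primary screen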
KKLEB tox = CF airway cell cytotoxicity counter-screen. 360,000 tested, 0.36% active. activity change (cytotoxicity), % at 5 µM. KKLEB CF airway cells viability, ATPlite luminescence, overnight; active compounds read low; cells stimulated with P. aeruginosa culture filtrate;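 active means corrected activity change at or below -50% at 5 µM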
HSP90 inh confirm = HSP90 inhibition, confirmation assay; shares compounds with HSP90 refold inh; rabbit reticulocyte lysate, luciferase refolding luminescence, 3 h; inhibition, % at 5.9 µM; 2,300 tested, 64% active; in the data active means inhibition above about 18%;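 further: 0% = vehicle wells and 100% = reference inhibitor wells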
FLuc counter = blocks native firefly luciferase in HSP90 counter-screen. shares compounds with HSP90 refold inh. purified native firefly luciferase, luminescence. inhibition, % at 5.9 µM. 2,300 tested, 48% active. AID 1847;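 active means inhibition above the mean inhibition of all tested sample wells plus 3 SD, cut at about 10% in these data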;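 further: 0% = DMSO with luciferase and 100% = wells lacking luciferase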
Starred values were filed as active, the others as inactive; ? = inconclusive; . = no result shown.

SMILES	CF NFkB inh	HSP90 refold inh	Peg3 prom inh	LGR2 inh	Mdm2 MdmX PPI	KKLEB tox	HSP90 inh confirm	FLuc counter
CCOc1cc(/C=C2/C(=O)ON=C2C)ccc1OCc1ccccc1	.	1	.	-18	17	.	.	.
CCCn1c(C)cc(C(=O)COC(=O)c2nccnc2N)c1C	-3	25*	-13	31	-9	-2	40*	57*
Cc1ccccc1Oc1nc2c(C)cccn2c(=O)c1/C=C(\C#N)C(=O)NC1CCS(=O)(=O)C1 (configuration not stated)	-8	17*	4	4	43	4	26*	-11
CC(=O)c1ccc(NC(=O)c2cnn3ccccc23)cc1	-25	42*	25	?	-1	15	63*	12*
C/C=C/c1cnc2c(c1)C(=O)N([C@@H](C)CO)C[C@@H](C)[C@@H](CN(C)S(=O)(=O)c1cn(C)cn1)O2	.	.	.	2	.	.	.	.
COc1cc(NC(=O)c2cccc([N+](=O)[O-])c2)ccc1NC(=O)c1ccco1	-26	3	-18	.	-8	18	.	.
CC(=O)Oc1ccccc1/C=C/c1nc2ccccc2c(=O)o1	-4	32*	24	65*	28	0	45*	-8
CC(C)NC(=O)N(C)C[C@H]1OCCCC[C@@H](C)Oc2ccc(NC(=O)CCCN(C)C)cc2C(=O)N([C@@H](C)CO)C[C@H]1C	.	.	.	30	.	.	.	.
CCC(=O)c1ccc(OCc2ccc(C(=O)OC)cc2)cc1	19	30*	22	-27	-73	-5	62*	-3
Oc1ccc(-c2cn3cc(C(F)(F)F)ccc3n2)cc1	-14	17*	-146	43	-243	-26	49*	40*
COc1ccc(-n2c(C)cc(-c3csc(NC(=O)c4ccc(S(=O)(=O)N(C)C)cc4)n3)c2C)cc1	6	20*	14	0	15	9	39*	-6
Cc1cc(C(=O)Nc2cccc3c2O[C@@H](CN(C)C(=O)NC(C)C)[C@H](C)CN([C@H](C)CO)C3=O)n(C)n1	.	.	.	-7	.	.	.	.
O=C(O)c1ccc(COc2ccc3c4c(c(=O)oc3c2)CCC4)o1	3	78*	-8	.	-10	5	79*	34*
COc1ccc(CN2CCN(S(=O)(=O)c3ccc(NC(C)=O)cc3)CC2)cc1	-16	24*	7	21	19	4	-1	-2
CC(C)(C)NC(=O)CN(c1cccc([N+](=O)[O-])c1)S(=O)(=O)c1ccccc1	2	23*	12	11	22	3	-10	-10
CCN1/C(=C/C(C)=O)Sc2ccc(OC)cc21	5	6	3	.	24	-7	.	.
O=C(C[C@H]1C[C@@H]2c3cc(NC(=O)C4CCOCC4)ccc3O[C@@H]2[C@H](CO)O1)NCc1ccc(Cl)cc1	.	.	.	15	.	.	.	.
CCO[C@H]1OC(C(=O)N2CCN(C)CC2)=C[C@@H](c2csc3ccccc23)[C@@H]1CCCO	8	18*	-5	14	0	-17	-4	-6
O=C(NC1CC1)c1ccc(-c2nc3ccccc3s2)s1	-13	76*	62*	.	-32	-66*	80*	77*
Cc1cc(C(=O)N/N=C/c2c(C)nn(-c3ccccc3)c2C)n[nH]1	-2	7	-37	-12	25	-13	.	.
COc1ccccc1-c1ccc2c(c1)O[C@H](CN(C)C(=O)Nc1cccc(F)c1)[C@H](C)CN([C@H](C)CO)S2(=O)=O	.	.	.	8	.	.	.	.
O=C(C[C@H]1C=C[C@H](NC(=O)Cc2cccnc2)[C@@H](CO)O1)Nc1ccccc1	.	.	.	15	.	.	.	.
O=C(N/N=C/c1cccc(O)c1)c1ccc2c(c1)OCCO2	-10	48*	-107	13	-96	-16	59*	39*
Cc1ccc(-c2nc3n(n2)Cc2ccccc2-3)cc1	-13	21*	-8	.	-4	-44	67*	61*
Cc1noc(C)c1NC(=O)N(C)C[C@@H]1OCCCC[C@@H](C)Oc2ccc(NC(=O)Nc3ccc(F)cc3)cc2C(=O)N([C@H](C)CO)C[C@H]1C	.	.	.	-2	.	.	.	.
O=C(NC12CC3CC(CC(C3)C1)C2)c1ccc(-c2ccccc2Cl)o1	12	26*	-341	-5	-104	-9	38*	30*

Compound activity as filed in PubChem.
